Compound activity: PubChem BioAssay, National Center for Advancing Translational Sciences (NCATS)
RXFP1 agonist: qHTS Assay for Agonists of the Relaxin Receptor RXFP1; actives 0.3% (n = 370,000); Relaxin receptor 1 (Homo sapiens), Q9HBX9; HEK293T-RXFP1 cAMP TR-FRET, 30 min; response scale: percent of porcine relaxin response, buffer zero; Potency, µM (highest dose often 57.5 µM), for the others: top-dose activation, hits mostly activators; active = well fitted activation curve with a large enough effect; note: potency is the fitted concentration of half-maximal effect; nearly all actives have a fitted effect of over 60% in size
Target sequence (Q9HBX9 whole entry, looked up): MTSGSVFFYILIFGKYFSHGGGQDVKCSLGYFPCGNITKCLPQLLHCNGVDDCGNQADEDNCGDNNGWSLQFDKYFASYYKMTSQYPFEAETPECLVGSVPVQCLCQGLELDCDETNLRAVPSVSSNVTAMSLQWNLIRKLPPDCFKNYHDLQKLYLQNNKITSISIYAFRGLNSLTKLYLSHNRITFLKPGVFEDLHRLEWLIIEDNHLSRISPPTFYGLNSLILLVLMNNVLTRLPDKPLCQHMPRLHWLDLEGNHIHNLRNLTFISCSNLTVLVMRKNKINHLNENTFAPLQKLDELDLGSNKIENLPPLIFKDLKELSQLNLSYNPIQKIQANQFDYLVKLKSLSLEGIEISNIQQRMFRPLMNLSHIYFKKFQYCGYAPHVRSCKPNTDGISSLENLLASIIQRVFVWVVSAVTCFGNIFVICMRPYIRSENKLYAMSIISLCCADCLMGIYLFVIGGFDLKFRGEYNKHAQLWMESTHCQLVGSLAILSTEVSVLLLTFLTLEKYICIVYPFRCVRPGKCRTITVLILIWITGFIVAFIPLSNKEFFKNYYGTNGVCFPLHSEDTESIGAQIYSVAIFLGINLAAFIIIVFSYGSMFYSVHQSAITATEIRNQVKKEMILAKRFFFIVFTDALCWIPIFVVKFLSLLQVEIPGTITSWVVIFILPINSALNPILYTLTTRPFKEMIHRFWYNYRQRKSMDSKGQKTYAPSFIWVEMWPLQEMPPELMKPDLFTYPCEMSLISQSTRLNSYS
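HEK293 cells stably expressing RXFP1, treated 30 min at 37C with compounds plus PDE4 inhibitor Ro 20174; cAMP measured by HTRF TR-FRET. Normalized to buffer and 29 nM porcine relaxin; EC50 by Hill fit.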
RXFP1 antagonist: qHTS Assay for Antagonists of the Relaxin Receptor RXFP1. activity change, negative = inhibition, % at 57.5 µM. Relaxin receptor 1 (Homo sapiens), Q9HBX9. AID 1259400, 2018. actives 0.59% (n = 350,000). HEK293-RXFP1, relaxin-stimulated cAMP HTRF, 30 min; stronger effect = lower value;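 active = activity change of -60% or lower, but not beyond a set lower limit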
Akt phos inh: HTS Assay for Inhibitors of Akt Phophorylation: Primary Screen; Neuro2A IGF-stimulated pAkt S473 HTRF, 20 min; stronger effect = lower value; activity change, % for hits at 50 µM; actives 0.32% (n = 360,000); AID 651550, 2012; in the data active = activity change below about -80%
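Neuro2A cells (4,500/well, DMEM with 0.5% FBS) were treated with compound at a single 50 µM final concentration, stimulated with 6 nM IGF for 20 min at 37 °C, and lysed. Phospho-Akt Ser473 was read by HTRF as 665/615 ratio ×10^4.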
KCNH2 WT inh: qHTS for Inhibitors of KCHN2 3.1: Wildtype qHTS. Voltage-gated inwardly rectifying potassium channel KCNH2 (Homo sapiens), Q12809. U2OS, BacMam KCNH2, thallium flux FluxOr; stronger effect = lower value. activity change, % at 1.84 µM. actives 0.37% (n = 340,000);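 active = maximum activity change below -70%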
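U2OS cells were transduced with wild-type KCNH2 virus (2.03 x 10^8 / mL) for 4 h at room temperature, then cultured overnight at 37 C. Thallium flux was read with FluxOr dye. Rate constants were normalized to DMSO controls.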
KCNH2 3.1 block: qHTS for Inhibitors of KCHN2 3.1: Mutant qHTS; Potassium voltage-gated channel subfamily H member 2, brain isoform KCNH2 3.1 (human); U2OS KCNH2 3.1, thallium flux FluxOr; stronger effect = lower value; activity change, % (tested at about 1.8 µM); actives 0.95% (n = 340,000); AID 720553, 2013;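 active = maximum activity change below -70%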;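 note: thallium influx rate constant from kinetic fluorescence after stimulation buffer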
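Thallium flux read-out: FluxOr dye with Red40 quencher in HBSS/HEPES, 45 min at RT. Rate constants from kinetic reads were normalized to positive and negative DMSO controls. Cells: U2OS virally expressing the 3.1 isoform.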
* hit, by the source's call; i = inactive; ? = inconclusive; . = no result given. Sampled rows, rich in hits. Any-hit rate of the full collection: about 1.7%. % is set by controls: 0 for no effect and ±100 for the full control effect.

SMILES	RXFP1 agonist	RXFP1 antagonist	Akt phos inh	KCNH2 WT inh	KCNH2 3.1 block
CCOC(=O)c1cc(C#N)c(N2CCN(c3ccccn3)CC2)nc1-c1ccccc1	4%	-7	i	4	-94*
COc1cccc(CN2CC(C(=O)NCCCc3ccc(C)cc3)CCC2=O)c1 (stereo not drawn)	-2%	-9	i	7	-86*
Oc1nc(Nc2ccc(F)cc2)sc1/C=C1\C=Nc2ccccc21	2%	-104*	i	4	0
COc1cccc(-c2nnc(SC(C(=O)c3c[nH]c4ccccc34)c3ccccc3)n2C)c1 (stereo not drawn)	0%	-77*	i	-8	-7
CCOC(=O)CSc1nc(=O)n2ccc(C)cc2n1	16%	-72*	i	0	19
O=C(/C=C/c1ccccc1)c1ccccc1	0%	.	i	0	-23
Cc1cccc(N2CCN(C(=O)Cc3ccc(Br)cc3)CC2)c1C	2%	-39	i	0	-7
Cc1cnn(C(=S)NCC2CCCO2)c1 (stereo not drawn)	1%	-1	-103%*	-18	-24
CN1CCN(c2ccncc2S(=O)(=O)N2CCCCC2)CC1	-3%	2	i	-2	11
CCOC(=O)C1(CCc2ccccc2)CCN(Cc2ccn[nH]2)CC1	0%	-6	i	9	?
Oc1ccc(-c2nc3ccccn3c2NCc2ccc3c(c2)OCO3)cc1	7%	2	i	16	?
N#Cc1ccc(OCC(O)CN2CCN(C(c3ccccc3)c3ccccc3)CC2)cc1 (stereo not drawn)	-1%	-39	i	-84*	-100*
Cc1ccccc1OCC(=O)NNC(=O)Cc1ccc(S(=O)(=O)N2CCOCC2)s1	0%	-9	i	-6	-1
CCOc1cc(C)c(-c2onc(C(F)(F)F)c2-c2csc(C)n2)c(O)c1	3%	-84*	i	1	-9
CCc1ccc(CN(C)C(=O)CC2C(=O)NCCN2Cc2ccoc2)cc1 (stereo not drawn)	-2%	-6	i	9	-85*
NCCNC(=O)Cc1ccc(NC(=O)Cc2ccc(Nc3ncnc4c3ncn4[C@@H]3O[C@H](CO)[C@@H](O)[C@H]3O)cc2)cc1	1.4µM*	.	i	1	-2
O=C(NCc1cccc(F)c1)C1CCC(=O)N(CCCN2CCOCC2)C1 (stereo not drawn)	1%	-6	i	-1	13
O=C(/C=C1\NC2(CCCC2)Cc2ccccc21)C(=O)N/N=C/c1ccccc1O	-3%	?	i	-22	-85*
O=C(c1ccc(C(F)(F)F)cc1)C1CCCN(C(=O)c2cnccn2)C1 (stereo not drawn)	-1%	-5	i	3	8
Cc1ccccc1C(=O)c1cccn1CC(=O)N1CCCCCC1	-2%	-11	i	5	-100*
COc1ccc(-n2ccn(CC(=O)Nc3ccc(OC)cc3OC)c(=O)c2=O)cc1	0%	-3	i	-1	15
COC(=O)c1ccccc1S(=O)(=O)N1CCCC(c2nc3c(nnn3Cc3ccc(C)cc3)c(=O)[nH]2)C1 (stereo not drawn)	1%	-7	i	7	-16
CCOC(=O)Cn1c(=O)oc2cc(S(=O)(=O)N3CCN(c4cccc(Cl)c4)CC3)ccc21	0%	-22	.	.	.
Cc1ccc(NCN2C(=O)c3ccccc3C2=O)c(C)c1	1%	-3	i	3	-14
CC1CCCC(NC(=O)CSc2nnc(-c3cccnc3)n2N)C1C (stereo not drawn)	.	-9	i	-3	-11
SMILES	RXFP1 agonist	RXFP1 antagonist	Akt phos inh	KCNH2 WT inh	KCNH2 3.1 block
COC(=O)C1CCN(C(=O)c2ccc(Cl)c(S(=O)(=O)NCc3cccnc3)c2)CC1	2%	-5	i	18	3
CN(CC(=O)Nc1ccc(F)cc1)C(=O)COC(=O)Cc1c(F)cccc1Cl	1%	16	i	-5	-3
O=C(Nc1ccc2c(c1)OCCO2)C1CCCN(S(=O)(=O)c2cccs2)C1 (stereo not drawn)	0%	-11	-108%*	-1	.
Cc1ccc(Nc2nnc(-c3ccc(C)c(S(=O)(=O)N4CCOCC4)c3)c3ccccc23)cc1	1%	-18	.	.	.
O=C(NNC(=O)c1ccccc1O)c1ccc(Cl)c(S(=O)(=O)N2CCc3ccccc32)c1	0%	-73*	i	-7	-2
CCOc1c(C)cc2[nH]c(CCC(=O)O)nc2c1C	3%	6	-112%*	-5	-4
COc1ccccc1OCCNC(=O)/C=C/c1ccc([N+](=O)[O-])cc1	-1%	-3	i	-11	3
CCN1CCc2c(sc(NC(=O)Nc3ccc(Cl)c(Cl)c3)c2C(N)=O)C1	1%	-17	i	-133*	-119*
COc1ccc(C(CCNCc2ccc(N(C)C)cc2)c2ccccc2OC)cc1 (stereo not drawn)	0%	-16	i	-99*	-5
COc1ccc(NS(=O)(=O)c2cccc(C(=O)NCC(c3ccc(F)cc3)N3CCOCC3)c2)cc1 (stereo not drawn)	0%	-4	i	10	-1
CCN(c1ccccc1)S(=O)(=O)c1c[nH]c2ccc([N+](=O)[O-])cc12	3%	15	i	5	-10
CC(CCc1ccc(O)cc1)NCc1ccc(Br)cc1 (stereo not drawn)	0%	-5	i	4	-88*
NC1(c2ccc(-c3nc4ccn5c(=O)[nH]nc5c4cc3-c3ccccc3)cc2)CCC1	.	-62*	.	.	.
CCOC(=O)C1(CCCc2ccccc2)CCN(CCCn2cccn2)CC1	0%	6	i	-131*	-111*
COc1ccccc1OCC(=O)Nc1nc(C)c(C)s1	0%	-10	i	18	-75*
CCOC(=O)C1(CC2CCCCO2)CCN(C(=O)Nc2ccccc2SC)CC1 (stereo not drawn)	2%	-6	i	6	10
CSc1ccc(/C=N/NC(=O)CN2CCN(Cc3ccccc3)CC2)cc1	-4%	-2	i	-1	-73*
CCCN1CCN(C(=O)Cn2cnc3ccc(S(=O)(=O)N4CCC(C)CC4)cc3c2=O)CC1	4%	-12	i	-2	-85*
CCC(CC)c1nn2c(N)c(/C=C3\C(C)=Nc4ccccc43)c(=O)nc2s1	-1%	-69*	i	-5	-11
N#Cc1c(N)nc(SCC(=O)NCCc2ccccc2)c(C#N)c1-c1cccs1	?	10	-89%*	-6	-5
